We go through nine compounds from PubChem BioAssay (NCI).

“And” between values parts separate entries of the source, which are not always exact repeats. Identical values can stand only once. The panel holds about 83,000 compounds, 20% with a hit somewhere; the sample as a whole holds those more often.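 48-hour exposure, single concentration, 96-well plates; percent growth endpoint where 0 means no net growth. Active: below 10.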 The source made the active and inactive calls.

What all share (experiment): NCI-60 one-dose screen, 48 h (100 = growth as untreated, 0 = no growth, -100 = all killed)
In one test the test system is SK-MEL-2 melanoma. The following applies: 10 µM.
The subject of another test is EKVX NSCLC. The settings on record: 10 µM.
The next test has as its system UO-31 renal. The following applies: 10 µM.
A further test has as its system TK-10 renal.
The next test concerns ACHN renal. The settings on record: 10 µM.
Another test has as its system CAKI-1 renal. The settings on record: 10 µM.
The test system of another test is A498 renal. The settings on record: 10 µM.
The next test relates to CCRF-CEM leukemia. The settings on record: 10 µM.
In another test the test system is MOLT-4 leukemia. The settings on record: 10 µM.
In the next test the test system is SR leukemia. The following applies: 10 µM.
The next test has as its system OVCAR-8 ovarian. The following applies: 10 µM.
The next test concerns OVCAR-5 ovarian. The settings on record: 10 µM.
The test system of another test is OVCAR-4 ovarian. The settings on record: 10 µM.
The subject of the next test is SK-OV-3 ovarian. The settings on record: 10 µM.
Another test deals with IGROV1 ovarian. The settings on record: 10 µM.
In another test the test system is OVCAR-3 ovarian. The following applies: 10 µM.
In a further test the test system is HS 578T breast. The settings on record: 10 µM.
The test system of a further test is NCI/ADR-RES ovarian. The settings on record: 10 µM.
Another test deals with SN12C renal. The settings on record: 10 µM.
The test system of a further test is RPMI-8226 leukemia. The following applies: 10 µM.

In the case of `CN(C)CCC(=O)c1ccc(O)cc1`, the growth in the test with SK-MEL-2 melanoma was 107% (inactive); with EKVX NSCLC it was 107% (inactive); with UO-31 renal, 87.2% (inactive); in the test with TK-10 renal (10 µM unless noted), 106% (inactive); in the test on ACHN renal it was 114% (inactive); in the test with CAKI-1 renal, 97.1% (inactive). Further, the growth is 99.4% (inactive) in the test with A498 renal; 109% (inactive) in the test with CCRF-CEM leukemia; 113% (inactive) with MOLT-4 leukemia; 105% (inactive) in the test with SR leukemia; 102% (inactive) in the test with OVCAR-8 ovarian; 115% (inactive) with OVCAR-5 ovarian. Moreover, the growth in the test with OVCAR-4 ovarian is 108% (inactive); with SK-OV-3 ovarian, 110% (inactive); with IGROV1 ovarian it was 113% (inactive); in the test on OVCAR-3 ovarian it was 97.4% (inactive); with HS 578T breast, 112% (inactive); in the test on NCI/ADR-RES ovarian, 106% (inactive).
In the case of `CCCOC(=O)C(O)c1ccccc1` (stereo not given), the growth in the test on SK-MEL-2 melanoma was 106% (inactive); in the test on EKVX NSCLC, 50.6% (inactive); with SN12C renal, 102% (inactive); in the test with TK-10 renal (10 µM unless noted), 106% (inactive); in the test on CAKI-1 renal, 96.3% (inactive); in the test with A498 renal, 94.7% (inactive). Also, the growth with CCRF-CEM leukemia was 88.8% (inactive); with MOLT-4 leukemia, 110% (inactive); in the test on SR leukemia it was 107% (inactive); in the test on RPMI-8226 leukemia, 118% (inactive); in the test with OVCAR-8 ovarian, 114% (inactive); in the test with OVCAR-5 ovarian, 94.9% (inactive). Also, the growth with OVCAR-4 ovarian was 119% (inactive); in the test on SK-OV-3 ovarian, 107% (inactive); with IGROV1 ovarian, 117% (inactive); with OVCAR-3 ovarian, 106% (inactive); in the test on HS 578T breast, 104% (inactive); with NCI/ADR-RES ovarian it was 109% (inactive).
For the compound `Clc1ccc(-c2nnc(-c3cccc4ccccc34)o2)cc1`, the growth with SK-MEL-2 melanoma is 96.4% (inactive); in the test with EKVX NSCLC, 34% (inactive); in the test on UO-31 renal, 41.4% (inactive); with TK-10 renal (10 µM unless noted), 95.3% (inactive); with ACHN renal, 90% (inactive); in the test on CAKI-1 renal it was 81.6% (inactive). Further, the growth was 104% (inactive) in the test on MOLT-4 leukemia; 85.5% (inactive) in the test on SR leukemia; 101% (inactive) in the test on RPMI-8226 leukemia; 94.7% (inactive) in the test on OVCAR-8 ovarian; 93.3% (inactive) in the test with OVCAR-5 ovarian; 84.1% (inactive) with OVCAR-4 ovarian. Also, the growth in the test with SK-OV-3 ovarian was 91.6% (inactive); with IGROV1 ovarian, 69.2% (inactive); with OVCAR-3 ovarian it was 103% (inactive); in the test on HS 578T breast it was 103% (inactive); with NCI/ADR-RES ovarian, 95.6% (inactive).
In the case of `O=C(O)CCC(NC(=O)OCc1ccccc1)C(=O)O` (stereo not given), the growth is 105% (inactive) with SK-MEL-2 melanoma; 100% (inactive) in the test with SN12C renal; 94.9% (inactive) in the test with UO-31 renal; 93.1% (inactive) in the test on TK-10 renal (10 µM unless noted); 111% (inactive) with ACHN renal; 101% (inactive) in the test with CAKI-1 renal. For the same compound, the growth was 106% (inactive) with A498 renal; 101% (inactive) in the test with CCRF-CEM leukemia; 105% (inactive) with MOLT-4 leukemia; 97.5% (inactive) in the test with SR leukemia; 107% (inactive) in the test on RPMI-8226 leukemia; 105% (inactive) in the test on OVCAR-5 ovarian. Further, the growth with OVCAR-4 ovarian is 106% (inactive); in the test on SK-OV-3 ovarian it was 82.4% (inactive); in the test with OVCAR-3 ovarian, 103% (inactive); in the test on HS 578T breast, 107% (inactive); in the test with NCI/ADR-RES ovarian, 107% (inactive).
Regarding `C=CC(O)CCC` (stereo not given), the growth in the test on SK-MEL-2 melanoma was 122% (inactive); in the test on SN12C renal it was 99.5% (inactive); in the test on UO-31 renal, 89.9% (inactive); in the test with TK-10 renal (10 µM unless noted) it was 102% (inactive); with ACHN renal, 98.5% (inactive); in the test on CAKI-1 renal it was 92.1% (inactive). For the same compound, the growth in the test on A498 renal is 108% (inactive); in the test with CCRF-CEM leukemia, 98.4% (inactive); with MOLT-4 leukemia, 110% (inactive); in the test on SR leukemia it was 92.4% (inactive); in the test with RPMI-8226 leukemia it was 103% (inactive); with OVCAR-8 ovarian, 101% (inactive). Moreover, the growth with OVCAR-5 ovarian is 103% (inactive); in the test with OVCAR-4 ovarian, 95.6% (inactive); with SK-OV-3 ovarian it was 108% (inactive); in the test on IGROV1 ovarian, 121% (inactive); with OVCAR-3 ovarian, 113% (inactive); with HS 578T breast, 110% (inactive). Further, the growth in the test with NCI/ADR-RES ovarian is 103% (inactive).
As for `CC(C)=C(NC(=O)c1ccccc1)C(=O)O`, the growth was 98.3% (inactive) in the test with SK-MEL-2 melanoma; 118% (inactive) in the test on EKVX NSCLC; 101% (inactive) in the test on UO-31 renal; 106% (inactive) with TK-10 renal (10 µM unless noted); 106% (inactive) in the test on ACHN renal; 103% (inactive) in the test on CAKI-1 renal. In addition, the growth is 90.5% (inactive) with A498 renal; 7.71% (active) in the test with CCRF-CEM leukemia; 12.1% (inactive) in the test with MOLT-4 leukemia; 95.4% (inactive) in the test with SR leukemia; 104% (inactive) with OVCAR-8 ovarian; 101% (inactive) with OVCAR-5 ovarian. Also, the growth in the test on OVCAR-4 ovarian is 118% (inactive); in the test with SK-OV-3 ovarian it was 112% (inactive); in the test with OVCAR-3 ovarian, 107% (inactive); in the test with NCI/ADR-RES ovarian, 111% (inactive).
Regarding `COc1cc2c3cc1Oc1c(OC)c(OC)cc4c1C(Cc1ccc(O)c(c1)Oc1ccc(cc1)CC3N(C)CC2)N(C)CC4` (stereo not given), the growth in the test on SK-MEL-2 melanoma is -16% (active); in the test on SN12C renal it was 16.9% (inactive); with UO-31 renal it was 2.84% (active); in the test on TK-10 renal (10 µM) it was 4.81% (active); with TK-10 renal (100 µM), 96% (inactive) and -100% (active); with ACHN renal, 18.9% (inactive). The growth in the test on A498 renal is 21.4% (inactive); in the test with CCRF-CEM leukemia it was 2.18% (active); with MOLT-4 leukemia it was -3.59% (active); with SR leukemia it was -1.66% (active); in the test with RPMI-8226 leukemia, -27.4% (active); in the test on OVCAR-8 ovarian it was 7.71% (active). Further, the growth in the test on OVCAR-5 ovarian is -0.193% (active); with OVCAR-4 ovarian, 13.5% (inactive); with SK-OV-3 ovarian, 43% (inactive); with IGROV1 ovarian, 13.7% (inactive); in the test with OVCAR-3 ovarian, 18.8% (inactive); in the test on HS 578T breast it was 55.3% (inactive). Besides, the growth with NCI/ADR-RES ovarian was 0.974% (active).
`c1cc2cccc3c4cccc5cccc(c(c1)c23)c54`: the growth with SK-MEL-2 melanoma is 98.7% (inactive); in the test with EKVX NSCLC it was 104% (inactive); in the test with SN12C renal it was 98.6% (inactive); with TK-10 renal (10 µM unless noted), 102% (inactive); in the test on A498 renal it was 116% (inactive); in the test with CCRF-CEM leukemia it was 103% (inactive). The growth in the test on MOLT-4 leukemia is 105% (inactive); in the test with SR leukemia, 108% (inactive); in the test with RPMI-8226 leukemia, 113% (inactive); in the test with OVCAR-8 ovarian it was 112% (inactive); with OVCAR-5 ovarian it was 106% (inactive); in the test on OVCAR-4 ovarian, 95.5% (inactive). Further, the growth is 94.1% (inactive) with SK-OV-3 ovarian; 125% (inactive) with IGROV1 ovarian; 108% (inactive) in the test on OVCAR-3 ovarian; 112% (inactive) with HS 578T breast; 108% (inactive) in the test with NCI/ADR-RES ovarian.
`CCCCCCCO`: the growth in the test with SK-MEL-2 melanoma is 134% (inactive); in the test on SN12C renal it was 99.4% (inactive); in the test with UO-31 renal, 82.1% (inactive); with TK-10 renal (10 µM unless noted) it was 117% (inactive); in the test with ACHN renal, 92.5% (inactive); in the test with CAKI-1 renal, 110% (inactive). For the same compound, the growth in the test with A498 renal is 105% (inactive); in the test with CCRF-CEM leukemia, 103% (inactive); in the test with MOLT-4 leukemia it was 96.4% (inactive); with SR leukemia, 91.5% (inactive); in the test with RPMI-8226 leukemia, 102% (inactive); in the test on OVCAR-8 ovarian it was 99.7% (inactive). Besides, the growth with OVCAR-5 ovarian is 87.5% (inactive); in the test with OVCAR-4 ovarian, 97.9% (inactive); in the test with SK-OV-3 ovarian, 106% (inactive); in the test on IGROV1 ovarian, 115% (inactive); in the test with OVCAR-3 ovarian it was 115% (inactive); in the test on HS 578T breast it was 102% (inactive). Besides, the growth in the test on NCI/ADR-RES ovarian is 107% (inactive).
